CF NFkB block = inhibitors of cystic fibrosis induced NF-kB. KKLEB NF-kB-GFP reporter, PAF-induced, GFP fluorescence overnight. AID 588850. inhibition, % at 5 µM. actives 0.86% (n = 360,000);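 active = at least 50% inhibition at 5 µM, scaled per plate between neutral and stimulator controls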;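 note: PAF is a Pseudomonas aeruginosa culture filtrate used as stimulus; plate controls were PAF-stimulated DMSO wells for no effect and unstimulated DMSO wells for full effect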
PAX8 reporter = inhibitors of PAX8 transcriptional activity in RMG-I cells | inhibition, % at 12.6 µM | actives 1.2% (n = 360,000) | RMG-I TPO-luciferase reporter, SteadyGlo, 24 h;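 active = mean replicate inhibition at least 60% with every replicate also reaching 60%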;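 note: luciferase light reporting Pax8 driven TPO promoter activity; plate controls were median of neutral control wells for no effect and mitoxantrone controls for full effect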
HIF-2a block = blocks HIF-2a reporter activity. 786-0 RCC cells HIF-2a reporter, luciferase luminescence, overnight. inhibition, % at 18.8 µM. actives 0.72% (n = 360,000). AID 624352;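 active = inhibition of the luminescence signal of 40% or more relative to plate controls, in a single-dose primary screen at 18.75 µM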
KKLEB tox = reduces viability of KKLEB cystic fibrosis airway cells; KKLEB CF airway cells viability, ATPlite luminescence, overnight; stronger effect = lower value; cells stimulated with P. aeruginosa culture filtrate; actives 0.36% (n = 360,000); activity change (cytotoxicity), % at 5 µM;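 active = corrected activity change at or below -50% at 5 µM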
EWS-Fli block = inhibitors of EWS/Fli oncoprotein transcriptional activity. actives 0.67% (n = 350,000). A673 NR0B1-luciferase reporter, viability-normalised. inhibition, % at 12.6 µM;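 active = mean inhibition of at least 50% after viability correction, with every replicate also passing that limit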;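 note: firefly luciferase signal divided by Alamar Blue viability fluorescence both relative to DMSO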
Mdm2-MdmX confirm = confirmation of inhibitors of human Mdm2/MdmX interaction, set 2; shares compounds with HIF-2a block; SaOS-2 split-luciferase Mdm2/MdmX complementation, luminescence; inhibition, % at 8 µM; actives 99% (n = 740); AID 504601;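 active = mean inhibition of the luminescence signal across two replicates at or above 26 percent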
Target sequence (O15151 whole entry, looked up): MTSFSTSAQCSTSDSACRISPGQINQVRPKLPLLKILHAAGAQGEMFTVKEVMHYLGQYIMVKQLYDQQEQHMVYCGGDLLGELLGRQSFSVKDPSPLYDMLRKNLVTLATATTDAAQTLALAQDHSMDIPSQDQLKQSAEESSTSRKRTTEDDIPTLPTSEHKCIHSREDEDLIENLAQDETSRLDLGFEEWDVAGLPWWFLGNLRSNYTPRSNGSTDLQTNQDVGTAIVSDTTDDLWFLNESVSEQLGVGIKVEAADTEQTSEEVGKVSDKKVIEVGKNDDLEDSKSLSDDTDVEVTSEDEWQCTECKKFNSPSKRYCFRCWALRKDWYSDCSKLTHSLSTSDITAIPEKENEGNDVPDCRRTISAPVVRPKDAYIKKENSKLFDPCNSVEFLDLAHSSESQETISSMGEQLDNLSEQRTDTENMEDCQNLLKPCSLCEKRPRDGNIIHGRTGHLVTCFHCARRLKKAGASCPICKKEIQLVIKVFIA
Target sequence (Q00987 whole entry, looked up): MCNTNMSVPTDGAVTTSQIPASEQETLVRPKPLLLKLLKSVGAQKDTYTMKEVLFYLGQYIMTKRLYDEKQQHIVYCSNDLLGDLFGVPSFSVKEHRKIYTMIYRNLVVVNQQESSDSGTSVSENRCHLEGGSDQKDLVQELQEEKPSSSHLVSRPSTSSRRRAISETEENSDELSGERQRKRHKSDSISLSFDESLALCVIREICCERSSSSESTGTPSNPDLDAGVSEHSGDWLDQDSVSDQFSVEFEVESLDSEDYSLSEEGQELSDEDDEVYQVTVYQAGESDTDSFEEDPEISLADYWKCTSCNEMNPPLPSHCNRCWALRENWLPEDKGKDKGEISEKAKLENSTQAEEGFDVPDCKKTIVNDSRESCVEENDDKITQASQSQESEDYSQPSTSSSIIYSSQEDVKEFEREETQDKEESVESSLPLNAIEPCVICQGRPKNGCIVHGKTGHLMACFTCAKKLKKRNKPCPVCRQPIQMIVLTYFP
HIF-2a inh conf = confirmation of HIF-2a inhibitors. shares compounds with HIF-2a block. 786-0 RCC cells, HIF-2a luciferase reporter luminescence, overnight. inhibition, % at 18.8 µM. actives 56% (n = 1,800);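 active = mean inhibition across four replicates of at least 40 percent at the single tested concentration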
HIF-1a cs = HIF-1a inhibition counter-screen for HIF-2a hits | shares compounds with HIF-2a block | MiaPaCa-2 HIF-1a luciferase reporter, desferoxamine, overnight | inhibition, % at 18.8 µM | actives 72% (n = 1,800) | AID 651589;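 active = mean inhibition of the reporter signal across four replicates at the single tested dose of 50% or more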
* = called active by the depositor; nt = not tested or not shown. An excerpt weighted towards active compounds, which were near 2.1% of everything screened.

SMILES	CF NFkB block	PAX8 reporter	HIF-2a block	KKLEB tox	EWS-Fli block	HIF-2a inh conf	HIF-1a cs	others
CCS(=O)(=O)c1ncc(Cl)c(C(=O)Nc2ccc(C)cc2)n1	92.4*	100.5*	91.6*	-85.8*	64.8*	97.3*	72.3*	Mdm2-MdmX confirm=101.2*
CCOC(=O)COc1c(Br)cc(/C=C2\SC(=O)N(CC(=O)N3CCCC3)C2=O)cc1OC	15.1	-6.4	48.5*	-5.7	nt	8.2	41.8
COc1ccc(-c2cnc3c(c2)C(=O)N([C@@H](C)CO)C[C@H](C)[C@H](CN(C)C(=O)Cc2ccncc2)O3)cc1	nt	2.1	nt	nt	-10.0	nt	nt
Cc1ccc2nc(NC(=O)CCCC(=O)O)sc2c1	7.2	2.1	82.8*	-9.8	81.3*	94.8*	89.8*
O=C(Nc1ccc(Br)cc1)C1CCN(C(=O)c2ccco2)CC1	-6.0	2.2	7.2	12.7	-4.5	nt	nt
COc1ccc(OCc2cccc(C(=O)Nc3cc(C)on3)c2)cc1	-28.6	95.9*	66.5*	12.2	nt	67.6*	-46.9
N#Cc1ccc(CSc2nnc(-c3c[nH]c4ccccc34)n2-c2ccccc2)cc1	-0.1	52.8	46.6*	2.8	14.5	30.4	70.6*
Cn1nnnc1Sc1ncnc2scc(-c3cccc(C(F)(F)F)c3)c12	71.0*	101.3*	83.8*	-51.9*	12.4	91.2*	99.1*	Mdm2-MdmX confirm=103.0*
O=C1C=CC(=C(c2ccc(O)cc2)c2ccc(O)cc2)C=C1	31.9	105.8*	85.0*	4.7	17.7	81.3*	107.2*
Nn1cnnc1SCC(=O)Nc1ccc(C2CCCCC2)cc1	-6.0	nt	-116.9	-6.1	nt	nt	nt
CO[C@H]1CN(C)C(=O)c2cc(NC(C)=O)ccc2OC[C@@H](C)N(Cc2ccccc2C(=O)O)C[C@H]1C	nt	-1.1	nt	nt	-4.7	nt	nt
CCN(CC)c1ccc(/C=N/NC(=O)c2ccc3nc[nH]c3c2)c(O)c1	11.9	nt	-34.7	8.4	nt	nt	nt	Mdm2-MdmX confirm=82.2*
COc1cc(NCCCCC(C)N)c2nccc(C)c2c1 (stereo not given)	44.7	36.7	21.9	10.4	0.8	nt	nt
NC(=O)c1ccc(Nc2nc(C(N)COCc3ccccc3)cs2)cc1 (stereo not given)	21.2	-5.2	-1.4	-4.0	-9.6	nt	nt
COc1ccc(-c2oc3c(OC)c(OC)c(OC)c(O)c3c(=O)c2OC)cc1OC	-9.1	nt	-4.9	-4.8	7.2	nt	nt	Mdm2-MdmX confirm=74.0*
CO[C@@H]1CN(C)C(=O)c2cc(NC(=O)Nc3ccccc3)ccc2OC[C@H](C)N(C(=O)Nc2c(C)noc2C)C[C@@H]1C	nt	9.1	nt	nt	1.8	nt	nt
Oc1c(C(Nc2cccc(C(F)(F)F)c2)c2cccnc2)ccc2cccnc12 (stereo not given)	-10.3	13.4	14.0	-0.7	nt	nt	nt
O=Cc1s/c(=N\S(=O)(=O)c2ccccc2)n(CCCCl)c1Cl	89.3*	76.1*	96.4*	-68.8*	54.6*	93.4*	101.7*
COc1ccc(S(=O)(=O)N(C)C[C@@H]2Oc3ccc(NC(=O)Cc4cn(C)c5ccccc45)cc3CC(=O)N([C@@H](C)CO)C[C@H]2C)cc1	nt	nt	nt	nt	-0.2	nt	nt
CC(CCc1ccccc1)NC(=O)COC(=O)c1ccc(S(C)(=O)=O)c([N+](=O)[O-])c1 (stereo not given)	91.4*	-11.7	50.5*	-63.8*	4.9	38.0	96.8*	Mdm2-MdmX confirm=102.5*
COc1cccc(-c2csc3ncnc(Sc4nnnn4C)c23)c1	46.6	99.0*	47.4*	-12.5	18.7	42.6*	98.4*
COc1ccc(-n2c(C)c([N+](=O)[O-])c3ccc(O)c(CN(C)C)c32)cc1	79.2*	nt	14.5	-22.9	nt	nt	nt	Mdm2-MdmX confirm=94.2*
Clc1cccc(Cl)c1/C=C/c1nc2ccccc2[nH]1	-15.6	nt	-240.3	-36.3	nt	nt	nt
O=C(C[C@H]1C=C[C@H](NC(=O)NC2CCCC2)[C@@H](CO)O1)NCc1ccc(F)cc1	nt	-10.0	nt	nt	-3.3	nt	nt
Cn1nnnc1Sc1ncnc2scc(-c3ccccc3C(F)(F)F)c12	22.3	49.1	51.0*	-18.3	4.7	46.3*	59.0*

Assay outcomes (PubChem BioAssay)
